SMILES strings stand for the structures. This is part of a sample that, as a whole, favours compounds with a hit. Of some 83,000 tested, about 20% had one in any assay.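 How to read the values: 0–100, growth inhibition (40 = 60% inhibited); 0, no net growth; -100 to 0, cell death (-40 = 40% of starting cells died; -100 = all dead).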 Unmarked numbers belong to inactive results. The source made the active and inactive calls. The calls were made as follows: active = growth percent below 10; inactive = the rest.

The test system of this assay is MDA-MB-468 breast. The assay can be described thus: NCI-60 one-dose screen, 48 h (100 = growth as untreated, 0 = no growth, -100 = all killed). The conditions noted are these: 10 µM unless noted.
For `CCOc1ccc(/C=C\C(=O)O)cc1`, the growth was 121%.

For the compound `COc1cc2ncnc(Nc3ccc(O)cc3)c2cc1OC`, the growth is 17.6%.

Regarding `O=C(NO)c1ccc(NCc2csc3ccccc23)cc1`, the growth was 76.9%.

As to `COC(=O)CCOc1ccccc1`, the growth was 80%.

`CCOC(=O)c1cnn(-c2nc(-c3ccc(F)cc3)c(C#N)c(N3CCOCC3)n2)c1N`: the growth is 92.6%.

For the compound `CCOC(=O)C#Cc1c(C(=O)OCC)nnn1Cc1ccc(C(F)(F)F)cc1`, the growth is -25.7% (active).

On to `CC(=O)NC(N)=S`, for which the growth is 109%.

As for `NCCCN(CCCN)CCCNCc1c2ccccc2c(CNCCCN(CCCN)CCCN)c2ccccc12`, the growth is 83.4%.

For the compound `COc1ccc(Cl)c(Nc2nc3ccccc3nc2NS(=O)(=O)c2cccc(NC(=O)C(C)(C)N)c2)c1`, the growth was 21.5%.

In the case of `COC1=CC(c2ccc[nH]2)=N/C1=C\c1[nH]c(C)c(CC(=O)NCc2ccccc2)c1C`, the growth was 27.3%.

`OCCn1cccn1`: the growth was 103%.

For `NNc1ccc(S(N)(=O)=O)cc1`, the growth was 100%.

Take `COc1ccc(NNS(=O)(=O)O)cc1`: the growth was 99.3%.

Turning to `CCN(CC)CCOc1ccc(-c2nc3cc(Cl)ccc3s2)cc1`, the growth was -17% (active).

As for `COc1ccc(-c2c(C)noc2-c2ccc(O)cc2O)cc1`, the growth was 77.8%.

For `Cc1cc2c(-c3nc4ccccn4c3N)c(O)c(O)cc2c(O)c1-c1c(C)cc2c(-c3nc4ccccn4c3N)c(O)c(O)cc2c1O`, the growth was -2.1% (active).

Regarding `COc1ccc2nc3cc(Cl)ccc3c(NCCNc3c4ccc(Cl)cc4nc4ccc(OC)cc34)c2c1`, the growth is -69.8% (active).

Regarding `Nc1nc(Nc2ccccc2)c2ncn(Cc3cc4c(cc3Br)OCO4)c2n1`, the growth was 14.7%.

Take `C=CCc1cc(OC)c(O)c(OC)c1`: the growth was 112%.

Take `Cc1ccc(Nc2nc(SC(C)C)nc(-c3ccccc3)c2C#N)cc1`: the growth was 96.7%.

As to `O=c1oc2ccccc2cc1C1=NN=C(SCc2ccccc2)SC1`, the growth was 118%.

With `CC1=Cc2ccccc2OC12C=Cc1ccccc1O2` (stereo not given), the growth is 97%.

Turning to `CC1=C(CCC(C)N(C)Cc2ccc(OCCCN3CCCC3)cc2)C(C)(C)CCC1` (stereo not given), the growth was -18.6% (active).

As to `COc1ccc(CN2c3ccccc3Sc3ccccc32)cc1F`, the growth is -0.673% (active).

Regarding `COc1ccc(/C=N/NC(=O)Cn2c(Cc3cccc4ccccc34)nc3ccccc32)cc1`, the growth is 92.4%.

For `CCNC(=O)c1[nH]cc(-c2ccc(OC)cc2)c1-c1cc(OC)cc(OC)c1`, the growth was 76.2%.

Consider `CCCCCCCO`, for which the growth is 96.4%.

On to `CCOC(=O)c1sc(NC(=O)COc2cccc(/C=C3\Cc4ccc(Cl)cc4C3=O)c2)nc1C`, for which the growth was 118%.

`C=C(C)[C@@H]1CC[C@]2(C(=O)N[C@H](CO)Cc3ccccc3)CC[C@]3(C)[C@H](CC[C@@H]4[C@@]5(C)CCCNC(C)(C)[C@@H]5CC[C@]43C)[C@@H]12`: the growth was -90.5% (active).

Consider `COC(=O)CC[C@@H]1O[C@@H](c2ccc(F)cc2)[C@@H](O)[C@H]1O`, for which the growth is 96.5%.

For the compound `COc1cc(/C=C2\CN(C)C/C(=C\c3cc(CN4CCCC4)c(O)c(OC)c3)C2=O)cc(CN2CCCC2)c1O`, the growth was 41.8%.

Consider `CNCCCn1c2c(c3ccc(Cl)cc3c1=O)C(=O)c1cc(OC)cnc1-2`, for which the growth was 67.2%.

With `COC(CC(F)F)c1cn(S(=O)(=O)c2ccc(C)cc2)c2ccccc12` (stereo not given), the growth is 8.95% (active).

On to `c1cc(NCCCCN2CCOCC2)c2ccc3c(ccc4c(NCCN5CCOCC5)ccnc43)c2n1`, for which the growth is 75.8%.

For `C=CCOC(=O)C1=C(C)NC(=O)NC1c1c(Cl)n(C)c2ccccc12` (stereo not given), the growth was 106%.

Take `CC(=O)[C@H]1CC[C@H]2[C@@H]3CCC4=CC(=O)C=C[C@]4(C)[C@H]3CC[C@]12C`: the growth was 87.5%.

`COC(=O)Nc1nc2ccc(Sc3ccccc3)cc2[nH]1`: the growth was -3.91% (active).

Take `COc1cc(F)c(-c2nc3c(C)cccc3n2Cc2c(F)cccc2F)c(F)c1`: the growth was 65.5%.

As to `Cc1noc(C)c1CSc1ccccc1C(=O)N1CCN(c2cccc(C(F)(F)F)c2)CC1`, the growth is 38.1%.

Take `Cc1sc2nc(NCc3ccccc3)[nH]c(=O)c2c1C`: the growth is 23.7%.

Values taken from PubChem BioAssay (NCI).
